# Assay results as given in PubChem BioAssay AID1347145 (National Center for Advancing Translational Sciences (NCATS), 2019).
# Results filed as inconclusive are left out. A call without a number means that no potency is given here. Activity calls are given as the source filed them. Calls come from the whole dose curve; as a rule, active = well fitted inhibition curve with a large enough effect; inconclusive = small, poorly fitted or top-dose-only effect; inactive = no such curve, though single readings can be large or run the other way.
# Target: N-terminal Xaa-Pro-Lys N-methyltransferase 1 (Homo sapiens) (UniProt Q9BV86)
# Sequence (Q9BV86 whole entry, looked up): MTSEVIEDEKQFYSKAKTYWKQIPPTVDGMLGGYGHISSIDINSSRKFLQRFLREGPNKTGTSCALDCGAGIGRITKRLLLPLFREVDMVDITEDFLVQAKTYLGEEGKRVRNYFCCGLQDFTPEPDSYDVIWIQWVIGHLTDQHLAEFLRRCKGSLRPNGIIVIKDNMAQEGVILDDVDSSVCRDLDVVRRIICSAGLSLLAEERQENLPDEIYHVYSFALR
# Test: qHTS Assay for Inhibitors of N-terminal methyltransferase 1 (NTMT1): MTaseGlo Assay Confirmatory Screen, Round 1
# Conditions: Recombinant NTMT1, MTase-Glo SAH luminescence; series mostly up to 57.1 µM
# How it was run: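 Luminescence from MTase-Glo conversion of SAH to ATP measured activity after a 30 min RT reaction with 1 µM SPKRIA substrate, 100 µM SAM and 125 nM enzyme. Normalization used no-enzyme and DMSO controls, followed by Hill fitting.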
# Potency is the fitted concentration of half-maximal effect.
row,Structure (SMILES),Potency
1,CC(C)=CCNc1ncnc2c1ncn2[C@@H]1O[C@H](CO)[C@@H](O)[C@H]1O,inactive
2,OC[C@H]1O[C@@H](n2cnc3c(N[C@H]4C[C@H]5CC[C@@H]4C5)ncnc32)[C@H](O)[C@@H]1O,inactive
3,CCC(CC)n1ccc2c(C(=O)NCc3c(C)cc(C)[nH]c3=O)cc(C#N)cc21,inactive
4,COc1cc2nc(N3CCN(C)CC3)nc(NC3CCCCC3)c2cc1OC,inactive
5,CNc1nc(NC2CC2)c2cc(OC)c(OC)cc2n1,inactive
6,COc1cc2nc(N3CCN(C(C)=O)CC3)nc(NC3CC3)c2cc1OC,inactive
7,Nc1nc(Cl)nc2c1ncn2[C@@H]1O[C@H](CO)[C@H](O)[C@H]1O,inactive
8,Nc1ncnc2c1ncn2C1C[C@H](O)[C@@H](CO)O1 (some centres undefined),inactive
9,CSc1ncnc2c1ncn2C1OC(CO)C(O)C1O (centres undefined),30.6 µM (active)
10,CNC(=O)[C@H]1O[C@@H](n2cnc3c(NCc4ccc(N)cc4)ncnc32)[C@H](O)[C@@H]1O,inactive
11,CCCCC#Cc1nc(NC)c2ncn([C@@H]3O[C@@H](CO)[C@H](O)[C@H]3O)c2n1,inactive
12,Nc1nc(=S)c2ncn([C@@H]3O[C@H](CO)[C@@H](O)[C@H]3O)c2[nH]1,inactive
13,COc1cc2c(NC3CCN(C)CC3)nc(N3CCCN(C)CC3)nc2cc1OCCCN1CCCC1,inactive
14,C[S+](CC[C@H](N)C(=O)O)C[C@H]1O[C@@H](n2cnc3c(N)ncnc32)[C@H](O)[C@@H]1O (some centres undefined),inactive
15,Nc1ncnc2c1ncn2[C@@H]1O[C@H](C[C@@H](N)CC[C@H](N)C(=O)O)[C@@H](O)[C@H]1O,inactive
16,Nc1ncnc2c1ncn2[C@@H]1O[C@H](CO)[C@@H](O)[C@H]1O,inactive
17,Nc1nc(F)nc2c1ncn2[C@@H]1O[C@H](CO)[C@@H](O)[C@@H]1O,inactive
18,Nc1ncnc2c1ncn2C1O[C@H](COP(=O)(O)O)[C@@H](O)[C@H]1O (some centres undefined),inactive
19,COc1cc2c(NC3CCN(C)CC3)cc(N3CCCCN(C)CC3)cc2cc1OCCOCCN(C)C,inactive
20,Nc1nc2c(ncn2[C@@H]2O[C@H](CO)[C@@H](O)[C@H]2O)c(=O)[nH]1,inactive
21,Nc1ncnc2c1nc(N1CCCCC1)n2[C@@H]1O[C@@H]2COP(=O)(O)O[C@H]2[C@H]1O,inactive
22,COc1cc2c(NC3CCN(C)CC3)nc(N3CCCN(C)CC3)nc2cc1OCCCN1CCOCC1,inactive
23,Nc1ncnc2c1nc(Br)n2C1OC(CO)C(O)C1O (centres undefined),inactive
24,COc1cc2nc(N3CCN(C)CC3)nc(NCCCN(C)C)c2cc1OC,inactive
